Laboratory results: PubChem BioAssay (Tox21)
Values joined by “and” are separate entries in the source; they are usually repeats but may differ in a detail not shown here. Equal entries are not always repeated. Records with an inconclusive call do not appear. Active and inactive are the calls of the source. Unless noted, the call rests on the fitted dose curve; in most records, active means well fitted curve in the direction sought with a large enough effect in the repeat runs; inconclusive means weak or mixed curves; inactive means no such curve, though single readings can be large; an effect the other way counts as inactive or inconclusive.

How the values were obtained:
[1] = target: Estrogen receptor (Homo sapiens) (UniProt P03372); test: qHTS assay to identify small molecule antagonists of the estrogen receptor alpha (ER-alpha) signaling pathway using the BG1 cell line in the presence of 0.1 nM 17-beta-estradiol (AID 1259244); further: nearly all actives have a fitted effect of over 50% in size; further: potency means the concentration at half of the fitted maximal effect
Procedure, shortened: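 VM7Luc4E2 cells (endogenous full-length ER-alpha, stable 4xERE-luciferase) were grown 5 days in phenol red-free medium with charcoal-stripped FBS, then exposed 22 h at 37C to compounds plus 0.1 nM (final) 17beta-estradiol; ONE-Glo luminescence read-out.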

[2] = qHTS assay to identify small molecule HDAC inhibitors (AID 1259364); further: top concentration of the series differs between compounds; nearly all actives have a fitted effect of over 45% in size
Procedure, shortened: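 Wild-type HCT-116 cells were plated overnight, exposed to compounds for 2 h at 37 °C, then given HDAC-Glo class I/II luminogenic reagent for 30 min at room temperature before luminescence was read.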

[3] = qHTS assay to identify small molecule HDAC inhibitors - cell viability counter screen (AID 1259365); further: series mostly up to about 92 µM; nearly all actives have a fitted effect of over 50% in size
Procedure, shortened: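 Viability readout: CellTiter-Glo luminescence. Wild-type HCT-116 cells, 2hr compound treatment following overnight attachment at 37 C.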

[4] = qHTS assay to identify small molecule agonists of the sonic hedgehog signaling (Shh) pathway - cell viability counter screen (AID 1259366); further: nearly all actives have a fitted effect of over 50% in size; further: potency means the concentration at half of the fitted maximal effect
Procedure, shortened: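 Viability measured fluorometrically (CellTiter-Fluor, 1hr, 37C) in 3T3 Gli1-Luc reporter cells after 23hr compound exposure within a 24hr incubation at 37C/5% CO2.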

[5] = qHTS assay to identify small molecule antagonists of the sonic hedgehog signaling (Shh) pathway - cell viability counter screen (AID 1259367); further: nearly all actives have a fitted effect of over 55% in size
Procedure, shortened: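 NIH/3T3-derived Gli1-Luc reporter cells (2,000 per well) rested 4 hr at 37 C, then received DMSO compounds plus conditioned medium. After 23 hr of treatment, CellTiter-Fluor was added for 1 hr at 37C and fluorescence read.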

[6] = qHTS assay to identify small molecule agonists of the sonic hedgehog signaling (Shh) pathway (AID 1259368; calls by dose curve; further: series mostly up to about 92 µM; nearly all actives have a fitted effect of over 15% in size)
Procedure, shortened: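 NIH/3T3-derived 3T3Gli1-Luc cells carrying a stably integrated Gli1 response element–firefly luciferase reporter were plated, left 4 hr at 37 C, then given compounds in DMSO for 24 hr. Luminescence was read 30 min after adding luciferase reagent.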

[7] = qHTS assay to identify small molecule agonists of the androgen receptor (AR) signaling pathway in the presence of an antagonist - cell viability counter screen (AID 1259379); further: nearly all actives have a fitted effect of over 25% in size; further: potency means the concentration at half of the fitted maximal effect; on activity change, negative = cytotoxicity: series mostly up to about 92 µM
Procedure, shortened: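 MDA-kb2 human breast carcinoma cells (stable MMTV-luciferase, AR/GR responsive) were seeded 3,000 cells/well, pre-incubated 5 hr at 37C without CO2, then given 3.0uM nilutamide and compounds at 15 concentrations for 16 hr. Viability was read by CellTiter-Fluor fluorescence.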

[8] = qHTS assay to identify small molecule antagonists of the estrogen receptor beta (ER-beta) signaling pathway - cell viability counter screen (AID 1259382); further: nearly all actives have a fitted effect of over 55% in size; further: potency means the concentration at half of the fitted maximal effect; on activity change, negative = cytotoxicity: series mostly up to about 92 µM
Procedure, shortened: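 ER-beta-UAS-bla HEK293T cells (2,000/well, 2% charcoal-stripped FBS) were pre-incubated 6 hr at 37C, then given compound plus 1nM final 17-beta-estradiol for 16 hr. Viability was read in the same wells by CellTiter-Glo luminescence after 30 min at room temperature.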

[9] = target: Estrogen receptor (Homo sapiens) (UniProt P03372); test: qHTS assay to identify small molecule agonists of the estrogen receptor alpha (ER-alpha) signaling pathway in the presence of an antagonist (AID 1259383; calls by dose curve; further: top concentration of the series differs between compounds; nearly all actives have a fitted effect of over 15% in size)
Procedure, shortened: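 VM7Luc4E2 cells (endogenous full-length ER-alpha, 4×ERE-luciferase) were precultured 5 days in phenol red-free medium with 10% charcoal-stripped FBS, given 10.0nM ICI-182,780 (final), then treated with compounds at 15 concentrations for 22hr at 37C; luminescence read with ONE-Glo.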

[10] = qHTS assay to identify small molecule agonists or antagonists of the thyroid stimulating hormone receptor (TSHR) signaling pathway - wild type cell line counter screen (AID 1259384; calls by dose curve)
Procedure, shortened: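 Wild-type HEK293 cells were plated 18 h at 37 C/5% CO2, pin-dosed with compound plus Ro20-1724 medium, held 30 min at room temperature, then given cAMP-d2 and anti-cAMP-cryptate; fluorescence was read after 1 h. Fifteen concentrations, triplicate.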

[11] = target: Thyrotropin receptor (Homo sapiens) (UniProt P16473); test: qHTS assay to identify small molecule antagonists of the thyroid stimulating hormone receptor (TSHR) signaling pathway (AID 1259385; calls by dose curve; further: nearly all actives have a fitted effect of over 20% in size; further: potency means the concentration at half of the fitted maximal effect)
Procedure, shortened: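 TSHR-HEK293 cells were plated and held 18 h at 37C/5% CO2, then given compound plus Ro20-1724 and stimulated with TSH at 1.5 ng/mL final. After 30 min at room temperature, cAMP was detected with cAMP-d2/anti-cAMP-cryptate (1 h) by fluorescence.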

[12] = qHTS assay to identify small molecule agonists of the estrogen receptor alpha (ER-alpha) signaling pathway in the presence of an antagonist - cell viability counter screen (AID 1259386); further: series mostly up to about 92 µM; nearly all actives have a fitted effect of over 30% in size
Procedure, shortened: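 VM7Luc4E2 cells (endogenous full-length ER-alpha, 4×ERE-luciferase) were held 5 days in phenol red-free medium with 10% charcoal-stripped FBS, plated, then given 10.0nM ICI-182,780 and compounds at 15 concentrations for 22hr at 37C; viability read by CellTiter-Fluor fluorescence.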

[13] = target: Progesterone receptor (Homo sapiens) (UniProt P06401); test: qHTS assay to identify small molecule agonists of the progesterone receptor (PR) signaling pathway (AID 1346784; calls by dose curve; further: nearly all actives have a fitted effect of over 30% in size)
Procedure, shortened: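 Agonist mode, quantitative HTS format in a HEK 293T line expressing a UAS-controlled beta-lactamase reporter; 16 hr compound exposure at 37C in 2% charcoal-stripped FBS, then LiveBLAzer B/G FRET fluorescence.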

[14] = target: Progesterone receptor (Homo sapiens) (UniProt P06401); test: qHTS assay to identify small molecule antagonists of the progesterone receptor (PR) signaling pathway (AID 1346795; active means well fitted inhibition curve with a large enough effect in the signal ratio in the repeat runs, not every such curve was filed as active; the % refers to the signal ratio; further: potency means the concentration at half of the fitted maximal effect)
Procedure, shortened: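 HEK293T PR-UAS-bla reporter cells in charcoal-stripped serum (2%) received compound after a 6 hr settling period, followed by R5020 agonist at 1 nM final; 16 hr incubation preceded the FRET substrate step and fluorescence measurement.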

[15] = qHTS assay to identify small molecule agonists of the estrogen receptor beta (ER-beta) signaling pathway - cell viability counter screen (AID 1259380); further: nearly all actives have a fitted effect of over 30% in size; further: potency means the concentration at half of the fitted maximal effect
Procedure, shortened: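 ER-beta-UAS-bla HEK293T cells in medium with 2% charcoal-stripped FBS were preincubated 6 hr at 37C, dosed with compound in DMSO for 16 hr, then after the bla read, CellTiter-Glo was added for 30 min at room temperature; luminescence recorded.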

[16] = qHTS assay to identify small molecule antagonists of the sonic hedgehog signaling (Shh) pathway (AID 1259369; calls by dose curve; further: nearly all actives have a fitted effect of over 45% in size; further: potency means the concentration at half of the fitted maximal effect)
Procedure, shortened: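 NIH/3T3-derived 3T3Gli1-Luc cells with stably integrated Gli1-Luc reporter were preincubated 4hr at 37 C, then given compounds in DMSO plus Shh conditioned medium and incubated 24hr. Firefly luciferase luminescence read after 30min reagent at room temperature.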

[17] = target: Estrogen receptor beta (Homo sapiens) (UniProt Q92731); test: qHTS assay to identify small molecule agonists of the estrogen receptor beta (ER-beta) signaling pathway (AID 1259377; active means well fitted activation curve with a large enough effect in the signal ratio in the repeat runs, not every such curve was filed as active; the % refers to the signal ratio)
Procedure, shortened: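 A UAS-controlled beta-lactamase reporter in ER-beta-UAS-bla HEK293T cells reports receptor activation. Compounds act for 16 hr at 37C in 2% charcoal-stripped serum, and a FRET substrate is read by fluorescence after 2 hours.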

[18] = target: Estrogen receptor beta (Homo sapiens) (UniProt Q92731); test: qHTS assay to identify small molecule antagonists of the estrogen receptor beta (ER-beta) signaling pathway (AID 1259378; active means well fitted inhibition curve with a large enough effect in the signal ratio in the repeat runs, not every such curve was filed as active; the % refers to the signal ratio; further: potency means the concentration at half of the fitted maximal effect)
Procedure, shortened: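 ER-beta-UAS-bla HEK293T (GripTite) cells in 2% charcoal-stripped FBS medium were preincubated 6 hr at 37C, dosed with compound, then stimulated with 1 nM E2 (final) for 16 hr; beta-lactamase reporter read by B/G FRET fluorescence after 2 hr substrate loading.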

[19] = target: Androgen receptor (Homo sapiens) (UniProt P10275); test: qHTS assay to identify small molecule agonists of the androgen receptor (AR) signaling pathway in the presence of an antagonist (AID 1259381; calls by dose curve; further: nearly all actives have a fitted effect of over 15% in size)
Procedure, shortened: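 MDA-kb2 human breast carcinoma cells carrying an MMTV-luciferase reporter (AR- and GR-responsive) were treated with compounds at 15 concentrations plus 3.0uM final nilutamide for 16hr at 37C without CO2; luminescence was read after ONE-Glo addition.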
On the % scale 0 is the no-effect control and ±100 the full control effect.

Chain of Estrogen receptor beta (Homo sapiens) (Q92731 whole entry, looked up): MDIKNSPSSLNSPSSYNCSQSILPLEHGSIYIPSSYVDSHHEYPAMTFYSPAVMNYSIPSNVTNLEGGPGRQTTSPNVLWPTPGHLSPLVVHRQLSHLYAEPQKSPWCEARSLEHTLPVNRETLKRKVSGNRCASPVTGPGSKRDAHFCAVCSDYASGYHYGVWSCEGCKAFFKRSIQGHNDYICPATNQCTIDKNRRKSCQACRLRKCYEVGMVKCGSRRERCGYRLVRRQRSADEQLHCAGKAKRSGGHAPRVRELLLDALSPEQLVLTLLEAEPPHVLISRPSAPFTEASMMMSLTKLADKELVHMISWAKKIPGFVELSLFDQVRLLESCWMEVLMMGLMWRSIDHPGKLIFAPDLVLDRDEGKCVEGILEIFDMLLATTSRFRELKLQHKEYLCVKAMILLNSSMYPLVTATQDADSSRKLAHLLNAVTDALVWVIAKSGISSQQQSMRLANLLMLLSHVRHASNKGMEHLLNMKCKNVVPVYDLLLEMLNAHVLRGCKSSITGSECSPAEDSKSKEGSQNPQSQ
Chain of Androgen receptor (Homo sapiens) (P10275 whole entry, looked up): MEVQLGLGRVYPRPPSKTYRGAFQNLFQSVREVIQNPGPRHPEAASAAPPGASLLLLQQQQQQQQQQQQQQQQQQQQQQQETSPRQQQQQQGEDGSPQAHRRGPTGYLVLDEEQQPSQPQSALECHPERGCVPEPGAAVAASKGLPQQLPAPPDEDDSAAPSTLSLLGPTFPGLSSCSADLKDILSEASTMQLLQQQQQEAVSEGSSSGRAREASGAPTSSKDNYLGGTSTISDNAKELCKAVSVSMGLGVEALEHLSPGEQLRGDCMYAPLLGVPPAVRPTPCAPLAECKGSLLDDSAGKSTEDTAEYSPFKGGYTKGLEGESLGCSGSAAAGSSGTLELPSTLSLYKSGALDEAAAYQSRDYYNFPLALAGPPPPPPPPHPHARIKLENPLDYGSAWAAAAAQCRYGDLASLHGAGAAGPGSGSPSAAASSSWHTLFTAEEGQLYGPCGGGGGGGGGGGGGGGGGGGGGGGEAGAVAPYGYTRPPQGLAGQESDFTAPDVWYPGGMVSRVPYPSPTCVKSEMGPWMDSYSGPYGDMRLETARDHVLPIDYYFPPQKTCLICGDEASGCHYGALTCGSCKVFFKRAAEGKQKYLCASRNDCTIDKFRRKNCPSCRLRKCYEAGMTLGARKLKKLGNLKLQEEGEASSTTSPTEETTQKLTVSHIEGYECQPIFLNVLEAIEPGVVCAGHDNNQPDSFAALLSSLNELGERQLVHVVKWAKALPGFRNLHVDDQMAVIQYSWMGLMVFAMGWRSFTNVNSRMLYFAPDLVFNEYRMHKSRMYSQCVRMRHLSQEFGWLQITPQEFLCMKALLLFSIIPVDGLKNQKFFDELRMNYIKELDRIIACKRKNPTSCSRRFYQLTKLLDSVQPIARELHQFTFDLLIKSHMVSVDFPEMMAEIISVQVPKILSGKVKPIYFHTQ
Chain of Progesterone receptor (Homo sapiens) (P06401 whole entry, looked up): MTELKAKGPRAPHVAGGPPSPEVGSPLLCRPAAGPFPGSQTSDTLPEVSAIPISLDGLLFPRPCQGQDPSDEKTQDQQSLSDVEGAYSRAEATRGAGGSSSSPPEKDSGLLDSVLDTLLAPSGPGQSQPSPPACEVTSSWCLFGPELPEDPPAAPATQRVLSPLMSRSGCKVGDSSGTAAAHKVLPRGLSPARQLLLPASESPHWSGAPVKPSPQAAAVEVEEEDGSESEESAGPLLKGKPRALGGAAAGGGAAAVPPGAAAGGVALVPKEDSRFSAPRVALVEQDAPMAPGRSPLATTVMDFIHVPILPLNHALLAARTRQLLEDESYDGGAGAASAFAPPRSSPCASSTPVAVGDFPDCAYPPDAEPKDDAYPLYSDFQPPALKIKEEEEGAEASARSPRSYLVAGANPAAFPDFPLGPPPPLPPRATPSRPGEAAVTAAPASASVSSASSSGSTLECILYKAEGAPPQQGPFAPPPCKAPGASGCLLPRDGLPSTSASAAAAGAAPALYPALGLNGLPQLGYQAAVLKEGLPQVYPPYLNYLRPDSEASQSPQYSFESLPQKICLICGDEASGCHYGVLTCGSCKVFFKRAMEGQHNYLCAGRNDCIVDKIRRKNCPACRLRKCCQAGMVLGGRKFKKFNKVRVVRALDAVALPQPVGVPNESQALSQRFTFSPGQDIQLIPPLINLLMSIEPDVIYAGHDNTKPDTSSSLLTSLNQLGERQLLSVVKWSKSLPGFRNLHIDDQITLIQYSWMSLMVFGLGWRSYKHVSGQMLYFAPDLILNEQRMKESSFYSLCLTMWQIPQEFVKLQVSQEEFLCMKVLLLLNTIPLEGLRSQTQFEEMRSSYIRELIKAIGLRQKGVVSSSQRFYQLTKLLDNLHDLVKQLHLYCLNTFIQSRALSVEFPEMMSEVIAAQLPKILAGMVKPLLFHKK
Chain of Estrogen receptor (Homo sapiens) (P03372 whole entry, looked up): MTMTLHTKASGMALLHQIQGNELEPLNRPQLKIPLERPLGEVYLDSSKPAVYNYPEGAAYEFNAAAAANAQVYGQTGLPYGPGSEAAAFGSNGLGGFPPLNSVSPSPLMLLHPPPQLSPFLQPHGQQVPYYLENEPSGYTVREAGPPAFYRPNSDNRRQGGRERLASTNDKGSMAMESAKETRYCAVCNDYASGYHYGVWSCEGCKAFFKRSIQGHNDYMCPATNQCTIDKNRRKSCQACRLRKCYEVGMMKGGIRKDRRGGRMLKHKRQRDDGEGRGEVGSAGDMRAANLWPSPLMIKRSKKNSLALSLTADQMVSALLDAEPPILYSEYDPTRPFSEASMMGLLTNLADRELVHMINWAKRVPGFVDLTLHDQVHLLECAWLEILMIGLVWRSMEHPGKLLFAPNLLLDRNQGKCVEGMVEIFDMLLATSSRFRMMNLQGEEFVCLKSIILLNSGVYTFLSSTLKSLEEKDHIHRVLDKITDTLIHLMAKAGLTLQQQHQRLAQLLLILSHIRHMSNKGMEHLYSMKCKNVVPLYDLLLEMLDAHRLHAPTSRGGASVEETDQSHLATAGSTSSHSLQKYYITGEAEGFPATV
Chain of Thyrotropin receptor (Homo sapiens) (P16473 whole entry, looked up): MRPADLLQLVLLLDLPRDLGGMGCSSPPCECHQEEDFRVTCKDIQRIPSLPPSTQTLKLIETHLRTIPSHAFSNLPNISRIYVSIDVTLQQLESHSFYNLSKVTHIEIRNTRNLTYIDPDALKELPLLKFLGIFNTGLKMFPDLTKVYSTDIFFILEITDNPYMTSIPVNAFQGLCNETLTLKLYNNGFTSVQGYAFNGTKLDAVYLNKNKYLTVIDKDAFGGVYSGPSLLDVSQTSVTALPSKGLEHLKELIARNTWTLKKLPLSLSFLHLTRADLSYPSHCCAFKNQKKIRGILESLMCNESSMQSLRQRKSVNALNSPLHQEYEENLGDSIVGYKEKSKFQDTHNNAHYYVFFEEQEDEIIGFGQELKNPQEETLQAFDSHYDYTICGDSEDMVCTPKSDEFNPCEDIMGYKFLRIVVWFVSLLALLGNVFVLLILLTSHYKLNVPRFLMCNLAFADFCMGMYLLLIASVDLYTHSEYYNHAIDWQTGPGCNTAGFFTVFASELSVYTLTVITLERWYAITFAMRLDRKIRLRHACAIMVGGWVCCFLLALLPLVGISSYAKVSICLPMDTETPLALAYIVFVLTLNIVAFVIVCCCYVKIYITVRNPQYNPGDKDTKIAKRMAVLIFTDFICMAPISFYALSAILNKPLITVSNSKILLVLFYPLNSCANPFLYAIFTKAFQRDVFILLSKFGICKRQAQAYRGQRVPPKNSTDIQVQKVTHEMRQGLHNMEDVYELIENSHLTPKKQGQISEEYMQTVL

CCCC(CC)CCCCCCCN (configuration not stated)
inactive: Potency [1] | Potency [2] | Potency [3] | Potency [4] | Potency [5] | Potency [6] | Potency [8] | Potency [9] | outcome [10] | Potency [11] | Potency [12] | outcome [13] | Potency [14]
active: Potency [7] 62.6 µM

C(=C/c1ccccc1)/c1ccccc1
inactive: Potency [1] | Potency [2] | Potency [3] | Potency [4] | Potency [5] | Potency [6] | Potency [7] | Potency [15] | Potency [9] | outcome [10] | Potency [12] | outcome [13] | Potency [14]

CCOB(OCC)OCC
inactive: Potency [1] | Potency [2] | Potency [3] | Potency [4] | Potency [5] | Potency [16] | Potency [17] | Potency [18] | Potency [7] | Potency [15] | Potency [19] | Potency [9] | outcome [10] | Potency [11] | Potency [12] | outcome [13] | Potency [14]

CCCCCCCCCCc1ccccc1
inactive: Potency [1] | Potency [2] | Potency [3] | Potency [4] | Potency [5] | Potency [6] | Potency [7] | Potency [15] | Potency [8] | Potency [9] | Potency [12] | Potency [14]

Cc1cc(=O)[nH]c(=O)[nH]1
inactive: Potency [1] | Potency [2] | Potency [3] | Potency [4] | Potency [5] | Potency [16] | Potency [17] | Potency [18] | Potency [15] | Potency [8] | Potency [9] | outcome [10] | Potency [12] | outcome [13] | Potency [14]

CN(C)CCCN1c2ccccc2Sc2ccc(C(F)(F)F)cc21
active: Potency [15] 18.8 µM | Potency [8] 18.8 µM | Potency [11] 29.8 µM
inactive: Potency [1] | Potency [2] | Potency [3] | Potency [4] | Potency [6] | Potency [9] | outcome [10] | Potency [12] | outcome [13]

OCCN1CN(CCO)CN(CCO)C1
inactive: Potency [1] | Potency [2] | Potency [3] | Potency [4] | Potency [5] | Potency [6] | Potency [15] | Potency [19] | Potency [9] | outcome [10] | Potency [11] | Potency [12] | Potency [14]

COc1ccc2sc(C(=O)Nc3nnn[nH]3)c(OC(C)C)c2c1
inactive: Potency [2] | Potency [3] | Potency [6] | Potency [17] | Potency [9] | outcome [10] | outcome [13]
active: Potency [1] 30.5 µM | Potency [4] 27.2 µM | Potency [16] 6.83 µM | Potency [15] 6.83 µM | Potency [14] 54.3 µM

CCc1ccc(C)nc1
inactive: Potency [1] | Potency [2] | Potency [3] | Potency [4] | Potency [5] | Potency [16] | Potency [17] | Potency [18] | Potency [7] | Potency [15] | Potency [19] | Potency [9] | outcome [10] | outcome [13]

CCO[Si](CCCSSSSCCC[Si](OCC)(OCC)OCC)(OCC)OCC
active: Potency [15] 61.2 µM | Potency [8] 54.5 µM
inactive: Potency [1] | Potency [2] | Potency [3] | Potency [4] | Potency [5] | Potency [6] | Potency [9] | Potency [12] | outcome [13] | Potency [14]

CCCCN(CCCC)CCC(O)c1cc2c(Cl)cc(Cl)cc2c2cc(C(F)(F)F)ccc12 (configuration not stated)
inactive: Potency [1] | Potency [2] | Potency [3] | Potency [4] | Potency [5] | Potency [17] | Potency [9] | outcome [10] | Potency [11] | Potency [12] | outcome [13] | Potency [14]
active: Potency [15] 7.5 µM

COc1cc(C(C)C)c2c(c1)S(=O)(=O)N(COc1cc(=O)n3cccc(OCCN4CCCCC4)c3n1)C2=O
inactive: activity change, negative = inhibition [1] -10.3% [at 19 µM] | activity change, negative = inhibition [2] -2.47% [at 19 µM] | activity change, negative = cytotoxicity [3] -0.608% [at 19 µM] | viability change, negative = cytotoxic [4] -0.671% [at 19 µM] | activity change, negative = cytotoxicity [7] 0.166% [at 19 µM] | activity change, negative = cytotoxicity [15] -6.94% [at 19 µM] | activation [19] -1.84% [at 19 µM] | activity change, negative = cytotoxicity [8] -17.6% [at 19 µM] | activation [9] -2.57% [at 19 µM] | cAMP activity change [10] 5.85% [at 18.9 µM] | activity change, negative = inhibition [11] -0.822% [at 19 µM] | activity change, negative = cytotoxicity [12] 4.42% [at 19 µM] | activation [13] 8.35% [at 19 µM]

CC(=O)OC1CCCCC1
inactive: Potency [1] | Potency [2] | Potency [3] | Potency [4] | Potency [5] | Potency [6] | Potency [7] | Potency [15] | Potency [19] | Potency [9] | outcome [10] | Potency [11] | Potency [12] | outcome [13] | Potency [14]

CCCCCCCC/C=C\CCCCCCCC(=O)N(C)CC(=O)O
inactive: Potency [1] | Potency [2] | Potency [3] | Potency [4] | Potency [5] | Potency [16] | Potency [9] | outcome [10] | Potency [11] | Potency [12]
active: Potency [15] 54.5 µM | Potency [8] 61.1 µM | Potency [14] 24.3 µM

c1ccc(Nc2cccc3ccccc23)cc1
inactive: Potency [1] | Potency [2] | Potency [3] | Potency [4] | Potency [5] | Potency [17] | Potency [9] | outcome [10] | Potency [11] | Potency [12]
active: Potency [16] 30.6 µM | Potency [18] 31 µM and 54.5 µM | Potency [15] 54.5 µM | Potency [14] 13.9 µM
